The source of these data is PubChem BioAssay (EPA / NIEHS).

Activity calls are given as the source filed them. How the source made its calls: active means hit-call score of the fitted dose curve at least 0.9, where 1 is the maximum; inactive means score below 0.9.

As a reminder, the AC50 is the concentration at which the activity in the assay is half-maximal.

Read-out in the test: solute carrier (SLCO1B1), SLCO1B1 (gene 10599)
As to the kind of experiment: LTEA_HepaRG_SLCO1B1: Life Technologies and Expression Analysis (LTEA) Assay for solute carrier (SLCO1B1) using HepaRG (AID 2283530). The note with it: mRNA level, 48 h; actives raise or lower the signal. The procedure: LTEA_HepaRG is a cell based, multiplexed-readout assay that uses HepaRG, a human liver cell line, with measurements taken at 48 hours after chemical dosing on a 96-well plate.LTEA_HepaRG_SLCO1B1 is one of 102 assay component(s) measured in the LTEA HepaRG cell culture assay. It is a marker of NR mediated transport.Data from the assay component LTEA_HepaRG_SLCO1B1 was analyzed into 1 endpoint. This assay endpoint, LTEA_HepaRG_SLCO1B1, was analyzed with bidirectional fitting relative to DMSO as the negative control and baseline of activity. Using a type of inducible reporter, measures of mRNA induction for gain or loss-of-signal activity can be used to understand regulation of transcription factor activity. To generalize the intended target to other relatable targets, this assay endpoint is annotated to the transporter intended target family, where the subfamily is organic anion transporter.
A total of 1060 chemcials from the ToxCast library were tested in eight-point concentration-response experiments. Cell culture and cytotoxicity assays were conducted at Thermo Fisher Scientific's Custom Services facility (Madison, WI). A single lot of human HepaRG cells (Thermo Fisher Scientific, Frederick, MD) was used for the cell culture experiments. 96-well format collagen type I coated plates of human HepaRG cells were prepared using established methods. Briefly, cryopreserved HepaRG cells were thawed, plated at a density of approximately 100,000 cells/well in HepaRG Thaw, Plate, and General Purpose media (HPRG770, Thermo Fisher Scientific), and incubated for 48 hours. 0.5% DMSO was selected as vehicle control to balance the requisite need of DMSO in HepaRG cultures to maintain differentiation (for example, baseline metabolism, proportions of hepatocytes vs. cholangiocytes), while enabling further hepatic receptor pathway activation (for example, PXR and CAR) in response to chemical exposure. 48 hours after plating, the culture medium was replaced with HepaRG Serum-Free Incudtion Media. Cells were exposed to each test chemical in duplicate and maintained in CO2 incubators for another 48 hours. Chemical plates were thawed to room temperature and 200x concentrations of treatment groups were prepared. 8-point conentration-reponse curves were made with the highest exposure at 100 uM, followed by half-log dilutions, all in 0.5% DMSO. Each test plate contained variouse controls, induction positive controls (1mM phenobarbital), cytotoxicity positive controls ([…] aflatoxin B1), vehicle controls (0.5% DMSO), and total lysis controls (0.5% DMSO). Cell morphology images were taken using an Essen IncuCyte FLR automated microscope, with six 96-well plates imaged in about 24 minutes. Images were captured and exported and JPEG files. Spent culture media was transfered to black-well plates for the LDH assay, and remaining media was sorted at -80 C for later use. Cells were treated with RLT buffer and frozen until shipped for gene expression analysis. Total RNA was isolated from the cell suspension in 75 uL of Buffer RLT (Qiagen, Germantown, MD 20874) by Quintiles/Expression Analysis (Durham, NC) using a custom isolation procedure. Total RNA from each plate well was transferred to a preamplification plate. Fluidigm's 96.96 Dynamic ArrayTM (Fluidigm, Amsterdam, the Netherlands) technology was used for gene expression analyses by quantitative reverse transcription polymerase chain reaction (qRT-PCR, performed by Quintiles/Expression Analysis, Durham, NC)89. Standard TaqManTM Assays (Applied Biosystems/ThermoFisher Scientific, Foster City, CA) were used to assess the expression of 93 genes selected based on their selectivity and sensitivity to important hepatic receptors known to be modulated by environmental chemicals; importance in human hepatocyte functionality; and hepatotoxicity. […]
On to `Cc1cc(C)nc(Nc2ccccc2)n1`, for which the call was inactive.

`Cn1c(-c2ccccc2)cc(-c2ccccc2)[n+]1C`: the AC50 is 18.6 µM (active).

With `CC(C)Oc1cccc(NC(=O)c2ccccc2C(F)(F)F)c1`, the outcome was inactive.

In the case of `CO/N=C(/C1=NOCCO1)c1ccccc1Oc1ncnc(Oc2ccccc2Cl)c1F`, the AC50 is 31.1 µM (active).

With `COCC(=O)N(c1c(C)cccc1C)C(C)C(=O)OC` (stereo not given), the call was inactive.

`COc1cc(OC)nc(NC(=O)NS(=O)(=O)c2ncccc2OCC(F)(F)F)n1`: the AC50 was 9.92 µM (active).

With `N#Cc1c(Cl)cccc1Cl`, the compound was called inactive.

`COP(=O)(OC)O/C(C)=C/C(=O)N(C)C`: the compound was called inactive.

In the case of `COP(=S)(OC)Oc1ccc([N+](=O)[O-])c(C)c1`, the result was inactive.

In the case of `CCOc1nc(C(Cl)(Cl)Cl)ns1`, the AC50 is 1.88 µM (active).

Turning to `CCOc1cc(C(C)(C)C)ccc1C1COC(c2c(F)cccc2F)=N1` (stereo not given), the compound was classed as inactive.

On to `CC1(C)CCC(=Cc2ccc(Cl)cc2)C1(O)Cn1cncn1` (stereo not given), for which the compound was called inactive.

Consider `CC1(C)C(C=C(Cl)Cl)C1C(=O)OC(C#N)c1cccc(Oc2ccccc2)c1` (stereo not given), for which the compound was called inactive.

In the case of `O=c1n(Cl)c(=O)n(Cl)c(=O)n1Cl`, the result was inactive.

As for `COC(=O)NS(=O)(=O)c1ccc(N)cc1`, the outcome was inactive.

Take `COC(=O)c1c(C(F)F)nc(C(F)(F)F)c(C2=NCCS2)c1CC(C)C`: the result was inactive.

As for `COC(=O)N(C(=O)N1CO[C@@]2(C(=O)OC)Cc3cc(Cl)ccc3C2=N1)c1ccc(OC(F)(F)F)cc1`, the AC50 was 59 µM (active).

In the case of `CCCN(CC)CC1COC2(CCC(C(C)(C)C)CC2)O1` (stereo not given), the call was inactive.

Take `CCCCOCN(C(=O)CCl)c1c(CC)cccc1CC`: the compound was called inactive.

As for `CN=C=S`, the compound was called inactive.

On to `CCC(C)n1c(=O)[nH]c(C)c(Br)c1=O` (stereo not given), for which the concentration at half-maximal activity (AC50) is 29 µM (active).

With `Clc1cccc(C(Cl)(Cl)Cl)n1`, the call was inactive.

As for `C=CCOC(=O)C(C)(C)OC(=O)c1cc(-n2c(=O)cc(C(F)(F)F)n(C)c2=O)ccc1Cl`, the call was inactive.

As to `N#Cc1c[nH]cc1-c1cccc2c1OC(F)(F)O2`, the concentration at half-maximal activity (AC50) was 50 µM (active).

As to `O=C(O)c1c(Cl)ccc2cc(Cl)cnc12`, the compound was called inactive.

`CCOc1nc(F)cc2nc(S(=O)(=O)Nc3c(Cl)cccc3Cl)nn12`: the outcome was inactive.

`CS(=O)(=O)c1cc(C(F)(F)F)ccc1C(=O)c1cnoc1C1CC1`: the compound was classed as inactive.

Consider `CC1(C)CON(Cc2ccccc2Cl)C1=O`, for which the result was inactive.

Consider `CC(C)N1C(=O)N(c2ccccc2)CSC1=NC(C)(C)C`, for which the outcome was inactive.

For `CCCCC(O)(Cn1cncn1)c1ccc(Cl)cc1Cl` (stereo not given), the AC50 is 76.6 µM (active).

In the case of `COc1cc(Cl)c(OC)cc1Cl`, the outcome was inactive.

In the case of `Cc1c(COC(=O)[C@@H]2[C@H](/C=C(\Cl)C(F)(F)F)C2(C)C)cccc1-c1ccccc1`, the compound was classed as inactive.

Turning to `CC(C)=CC1C(C(=O)OCc2coc(Cc3ccccc3)c2)C1(C)C` (stereo not given), the result was inactive.

Consider `N#CN=C1SCCN1Cc1ccc(Cl)nc1`, for which the compound was called inactive.

As to `CC(C)NC(=O)N1CC(=O)N(c2cc(Cl)cc(Cl)c2)C1=O`, the AC50 was 15.6 µM (active).

Turning to `C=C(C)CN(CC)c1c([N+](=O)[O-])cc(C(F)(F)F)cc1[N+](=O)[O-]`, the result was inactive.

As for `CCOP(=S)(OCC)Oc1nc(Cl)n(C(C)C)n1`, the call was inactive.

As to `Clc1nc(Cl)nc(Nc2ccccc2Cl)n1`, the compound was classed as inactive.

On to `CCOP(=O)(OCC)Oc1nc(Cl)c(Cl)cc1Cl`, for which the concentration at half-maximal activity (AC50) was 93.5 µM (active).

As to `Nc1cnn(-c2ccccc2)c(=O)c1Cl`, the call was inactive.
